Screening data (PubChem)
Shown are actives, neighbours in structure and some others; about 4% of the full set was active somewhere.
NR3A LBD binder: binders of NR3A ligand-binding domain, primary screen, biophysical, differential scanning fluorimetry, uHTS | AID 1259313, 2017 | NR3A LBD differential scanning fluorimetry, Tm shift; 0% = protein alone, 100% = glycine-bound protein | hit rate 2.5% among 340,000 | Tm shift relative to glycine control, % at 25 µM | Glutamate receptor ionotropic, NMDA 3A (GRIN3A) ligand-binding domain;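 active = melting temperature shift of at least 10% of the positive control shift, at one fixed dose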
aDG glyco act: activators of alpha-DG glycosylation, primary screen, uHTS, Pro5-aDG cells, AlphaScreen; activation, % at 10 µM; AID 624168, 2012; hit rate 0.22% among 360,000; alpha-DG glycosylation AlphaScreen (IIH6); 0% Pro5, 100% B10-LARGE cell signal;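 active = activation of at least 8% versus controls, or a plate z-score of at least 8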;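 also: Pro5 are CHO cells carrying HIG-tagged alpha-DG that lacks glycosylation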
FAS-TE inh: FAS thioesterase domain inhibitors, primary screen, biochemical, fluorescence intensity, uHTS | inhibition, % at 15 µM | Fatty acid synthase (Homo sapiens), P49327 | recombinant FAS-TE, OMFH fluorogenic substrate, fluorescence endpoint | hit rate 0.67% among 360,000 | AID 602261, 2012;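 active = compounds whose normalised, plate-corrected inhibition of enzyme fluorescence in the single-dose primary screen is 50% or more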
ADAM10 inh: human ADAM10 inhibitors, primary screen, biochemical, QFRET, HTS | recombinant ADAM10, EDANS/DABCYL FRET peptide cleavage, 3 h | inhibition, % at 7 µM | hit rate 0.62% among 370,000;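 active = inhibition above a per-campaign cutoff equal to the mean of compounds falling between control-based bounds plus 3 SD, cut at about 20% in these data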
Target sequence (O14672 214-748 limits assumed): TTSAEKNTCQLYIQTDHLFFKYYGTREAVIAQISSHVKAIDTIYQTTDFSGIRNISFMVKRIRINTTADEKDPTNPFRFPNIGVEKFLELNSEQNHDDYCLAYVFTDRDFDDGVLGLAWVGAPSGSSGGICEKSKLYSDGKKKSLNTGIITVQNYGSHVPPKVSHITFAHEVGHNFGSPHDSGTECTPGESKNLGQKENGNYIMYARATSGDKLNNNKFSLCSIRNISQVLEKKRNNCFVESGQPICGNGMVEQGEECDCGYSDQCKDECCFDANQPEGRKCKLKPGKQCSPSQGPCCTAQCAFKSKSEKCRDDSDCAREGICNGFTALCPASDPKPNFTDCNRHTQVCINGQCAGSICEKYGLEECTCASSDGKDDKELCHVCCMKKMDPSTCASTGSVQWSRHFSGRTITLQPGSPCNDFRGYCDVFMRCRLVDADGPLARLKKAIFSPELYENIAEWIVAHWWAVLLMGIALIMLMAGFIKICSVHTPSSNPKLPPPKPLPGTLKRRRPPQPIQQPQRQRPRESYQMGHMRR
ADAM17 inh: ADAM17 inhibitors, primary screen, biochemical, QFRET. hit rate 0.83% among 370,000. AID 720648, 2013. Disintegrin and metalloproteinase domain-containing protein 17 (Homo sapiens), P78536. inhibition, % at 6.95 µM. recombinant ADAM17, EDANS/DABCYL FRET peptide cleavage;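 active = inhibition above the mean of compounds lying between control limits plus 3 SD, set per campaign, cut at about 8.5% in these data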
ADAM10 counter: ADAM10 inhibitors, counter-screen for ADAM17 exosite inhibitor project, biochemical, FRET, human ADAM10; shares compounds with ADAM17 inh; recombinant ADAM10, EDANS/DABCYL FRET peptide cleavage, 3 h; inhibition, % at 6.95 µM; hit rate 47% among 2,900;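 active = mean inhibition over the triplicate runs exceeds the activity threshold set in the earlier primary screen, cut at about 20% in these data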
ADAM17 confirm: ADAM17 inhibitors, hit retest, confirmation, biochemical, QFRET peptide cleavage; inhibition, % at 6.95 µM; shares compounds with ADAM17 inh; AID 743257, 2014; recombinant ADAM17, EDANS/DABCYL QFRET peptide cleavage; hit rate 65% among 2,900;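 active = mean inhibition across replicates above the hit cutoff set in the primary screen, cut at about 8.5% in these data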
Numbers stand for hits; 0 = inactive; - = no result shown.

SMILES	NR3A LBD binder	aDG glyco act	FAS-TE inh	ADAM10 inh	ADAM17 inh	ADAM10 counter	ADAM17 confirm
O=C(N/N=C/c1ccc(-c2ccc([N+](=O)[O-])cc2)o1)[C@H]1C[C@@H]1c1ccccc1	0	0	0	0	0	-	-
CC(=O)Nc1ccc(NC(=O)C2Cc3c(-c4cccc(C(C)=O)c4)ccnc3O2)cc1 (stereo not given)	-	0	0	0	0	-	-
Nc1nc(C(c2ccccc2)c2ccccc2)cs1	0	0	0	0	8.7	0	0
CCCn1nc(C(=O)NNC(=O)c2cc(S(=O)(=O)NC)ccc2Br)c2ccccc2c1=O	0	0	0	0	0	-	-
C/C(CC(=O)Nc1ccc(Br)cc1)=N\NC(=O)c1cccc(O)c1	0	0	0	0	10.0	0	0
CCN(CC)C(=O)C1=C(C)N(Cc2ccc(C(C)(C)C)cc2)C(=O)C(CC(=O)NC(c2ccccc2)c2ccccc2)C1 (stereo not given)	-	0	0	0	9.3	27	13
COc1cc(/C=C/C(=O)OCC(=O)c2c[nH]c3ccccc23)ccc1OC(F)F	29	0	0	0	9.4	21	18
CC(=O)c1cccc(NC(=O)CN(c2ccc(C)cc2)S(=O)(=O)c2cccc3nonc23)c1	0	0	0	23	12	25	15
CN(C)/C=C/C(=O)c1ccc([N+](=O)[O-])c(CS(=O)(=O)c2ccccc2)c1	0	0	0	0	9.3	0	8.7
CCCNNC(=O)C(O)(c1cccc(C)c1)c1cccc(C)c1	0	0	0	0	0	-	-
CC1(C)C([N+](=O)[O-])C(c2ccccc2O)NC(c2ccccc2O)C1[N+](=O)[O-] (stereo not given)	0	0	0	0	9.3	23	15
O=[N+]([O-])c1cc([N+](=O)[O-])c(Oc2cccnc2Br)cc1NN1CCCCC1	0	0	0	0	11	26	15
O=C(c1cc(Br)c(Br)s1)N1CCOCC1	0	0	0	0	0	-	-
O=c1[nH]n(-c2ccccc2Cl)c(=O)c2ccccc12	0	0	0	0	10	0	10
COC(=O)C1=C(C)N=C2SC(C)C(=O)N2C1c1cccs1 (stereo not given)	0	0	0	0	9.6	0	0
COc1cc(CNC(=O)c2cccc(COc3ccc(Cl)cc3)c2)cc(OC)c1	0	0	0	0	8.7	24.4	11.2
Cc1ccc(C(C(=O)NC2CCCC2)N(Cc2cccs2)C(=O)CNC(=O)c2cccs2)o1 (stereo not given)	0	0	0	0	9.2	0	0
Cc1ccccc1OCc1nc(-c2ccc(NC(=O)c3cccs3)cc2)no1	20	0	0	0	12	0	0
CCCCNC1=CC(=O)C(NCCCC)=CC1=O	0	0	0	0	0	-	-
O=C(CSc1nc(Nc2ccccc2)nc(N2CCOCC2)n1)Nc1cccc([N+](=O)[O-])c1	17	0	0	0	10	38	22
COc1ccc(C(=O)NCc2csc(C)n2)cc1OC1CCN(C(C)=O)CC1	0	0	0	0	0	-	-
CCOC(=O)c1cc2ccc(OC)c(OC)c2c(=O)s1	0	0	0	0	0	-	-
O=C(Nc1cccc(-n2cnnn2)c1)c1cc(Cl)ccc1Cl	0	0	0	0	0	-	-
O=C(CSc1nnc(COc2cccc3ccccc23)o1)N1c2ccccc2CCc2ccccc21	0	0	0	0	8.9	0	0
CCn1cc(/C=N\NC(=O)c2ccc(Cl)cc2)cn1	0	0	0	0	0	-	-
SMILES	NR3A LBD binder	aDG glyco act	FAS-TE inh	ADAM10 inh	ADAM17 inh	ADAM10 counter	ADAM17 confirm
CCN1C(=O)/C(=C/c2ccc(C)s2)NC1=S	0	0	0	0	10.2	0	11.6
Cc1ccc(C2(CCNS(=O)(=O)c3ccc(C)cc3)CCOC(C(C)C)C2)cc1 (stereo not given)	0	0	0	0	10	29	16
O=C(Nc1ccc(Nc2ccccc2)cc1)c1ccc(Cl)cc1Cl	0	0	0	0	12	36	25
Nc1[nH]c(C(=O)c2ccccc2)c(-c2ccccc2C(F)(F)F)c1C(=O)NCCc1c[nH]c2ccccc12	-	0	0	0	9.4	0	0
Cc1ccc(S(=O)(=O)N2CCN(C(=O)c3nn(C(C)C)c(=O)c4ccccc34)CC2)cc1C	0	0	0	0	0	-	-
Cc1cc2c(nc1C)CCCN2S(=O)(=O)c1ccc(C#N)cc1	-	-	-	0	0	-	-
CCCNC(=O)C1(C)CCN1C(=O)c1ccccc1CCc1ccccc1 (stereo not given)	-	0	0	0	8.8	0	0
Cc1cc(Cl)ccc1NC(=S)N1CCOCC1	0	0	0	0	0	-	-
COc1ccc(-c2noc(C3CCCN(C(=O)Nc4ccc(C)c(F)c4)C3)n2)cc1 (stereo not given)	-	-	-	0	9.8	0	9.2
Cc1cc(C(=O)CCC(=O)N(C)CC(=O)Nc2ccccc2Br)c(C)s1	0	0	0	0	11.1	0	0
O=C(/C=C(/c1ccc(Cl)cc1)n1cncn1)c1ccccc1	0	0	0	0	9.7	0	0
CC1CCCN(c2nc(NCc3ccco3)nc(N)c2[N+](=O)[O-])C1 (stereo not given)	0	0	0	0	9.7	0	0
CSc1ccccc1NC(=O)Nc1cccc(Cl)c1Cl	0	0	0	0	0	-	-
O=C(Nc1ccncc1)C1c2ccccc2Oc2ccccc21	0	0	0	0	0	-	-
CCOC(=O)c1ccc(NC(=S)NCc2ccc(F)cc2)cc1	0	0	0	0	12	0	10
Cc1ccc(NC(=O)c2cncc(Br)c2)cc1S(=O)(=O)N(C)C	0	0	0	0	0	-	-
CCOc1ccc(NS(=O)(=O)c2cc(OC)ccc2OC)cc1	0	0	0	0	0	-	-
